G9a inh – qHTS Assay for Inhibitors of Histone Lysine Methyltransferase G9a. AID 504332, 2011. G9a H3K9 monomethylation, AlphaScreen, 2 h. 350,000 tested, 8.8% active. Histone-lysine N-methyltransferase EHMT2 (Homo sapiens), Q96KQ7. Potency, µM (highest dose often 102 µM), for inactives: top-dose activity, negative = inhibition, usual class: inhibitors; also: % is scaled to controls: 0 for no effect and ±100 for the full control effect; nearly all actives have a fitted effect of over 75% in size
Target sequence (Q96KQ7 913-1193 limits assumed): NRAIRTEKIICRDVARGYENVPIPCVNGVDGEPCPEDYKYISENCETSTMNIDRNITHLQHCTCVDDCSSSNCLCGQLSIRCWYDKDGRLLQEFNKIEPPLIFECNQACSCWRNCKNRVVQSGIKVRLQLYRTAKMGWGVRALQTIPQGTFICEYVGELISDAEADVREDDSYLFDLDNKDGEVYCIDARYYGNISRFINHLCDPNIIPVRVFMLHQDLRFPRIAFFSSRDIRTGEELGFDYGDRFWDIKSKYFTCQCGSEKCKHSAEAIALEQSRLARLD
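Chemiluminescent proximity detection of H3K9 monomethylation, read after 10 min bead incubation in the dark. Reaction: 20 nM G9a, 500 nM biotin-H3K9 peptide, 20 uM SAM cofactor, 2 h, room temperature, following 15 min enzyme-compound preincubation.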
JMJD2A Tudor inh – qHTS Assay for Inhibitors of JMJD2A-Tudor Domain | 390,000 tested, 4.4% active | Potency, µM (doses to about 114 µM), for the others: at the top dose activity change, negative = inhibition, most hits filed as inhibitors | Lysine-specific demethylase 4A (Homo sapiens), O75164 | AlphaScreen JMJD2A-Tudor / H3K4me3 peptide binding; also: % is scaled to controls: 0 for no effect and ±100 for the full control effect; nearly all actives have a fitted effect of over 50% in size
HP1b chromo inh – HTS for Inhibitors of HP1-beta Chromodomain Interactions with Methylated Histone Tails; Chromobox protein homolog 1 (Homo sapiens), P83916; AlphaScreen HP1-beta / biotin-H3K9me3 peptide binding; Potency, µM (top dose mostly 114 µM), for inactives: top-dose activity change, negative = inhibition, hits mostly inhibitors; 390,000 tested, 0.56% active; AID 540317, 2011; also: nearly all actives have a fitted effect of over 70% in size
Target sequence (P83916 whole entry, looked up): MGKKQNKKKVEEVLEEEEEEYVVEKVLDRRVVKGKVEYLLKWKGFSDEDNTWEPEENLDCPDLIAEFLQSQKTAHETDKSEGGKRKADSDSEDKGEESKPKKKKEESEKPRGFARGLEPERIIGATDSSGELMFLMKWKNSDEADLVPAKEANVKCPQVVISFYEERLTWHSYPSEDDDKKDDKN
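Compound inhibition of the preformed complex between 50 nM HP1-beta and 50 nM biotinylated H3K9me3 peptide was read by AlphaScreen. Buffer was PBS pH 7.4 with 0.01% Tween-20. Incubations ran 30 min at room temperature, with 10 ug/mL donor/acceptor beads.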
TDP1 block – qHTS Assay for Inhibitors of Tyrosyl-DNA Phosphodiesterase (TDP1). Tyrosyl-DNA phosphodiesterase 1 (Homo sapiens), Q9NUW8. recombinant TDP1, AlphaScreen DNA substrate cleavage. Potency, µM (top dose mostly 130 µM), without a hit: at the top dose activity change, negative = inhibition, usual class: inhibitors. 350,000 tested, 0.28% active. AID 485290, 2010; also: % is scaled to controls: 0 for no effect and ±100 for the full control effect; nearly all actives have a fitted effect of over 40% in size
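Recombinant human Tdp1 (E. coli-expressed, 1 nM final) preincubated with compounds 15 min at room temperature, then 5'-biotin/3'-phosphotyrosine-FITC DNA substrate (15 nM final) added for 5 min. AlphaScreen beads (10 ug/ml final) added 10 min; cleavage lowers signal.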
BAZ2B block – qHTS Assay for Inhibitors of BAZ2B; Bromodomain adjacent to zinc finger domain protein 2B (Homo sapiens), Q9UIF8; AlphaScreen BAZ2B-H3K14Ac peptide displacement; Potency, µM (highest dose often 114 µM), for the others: top-dose activity change, negative = inhibition, usual class: inhibitors; 360,000 tested, 4.4% active; also: % is scaled to controls: 0 for no effect and ±100 for the full control effect; nearly all actives have a fitted effect of over 60% in size
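AlphaScreen displacement of biotin-H3(5-23)K14Ac peptide (50 nM final) from BAZ2B (50 nM final) in PBS pH 7.4, 0.01% Tween-20; complex preformed 30 min RT, then compounds (top 110 uM) 30 min RT, beads 20 min dark.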
Sfp PPTase inh – qHTS Assay for Inhibitors of Bacillus subtilis Sfp phosphopantetheinyl transferase (PPTase). 4'-phosphopantetheinyl transferase ffp (Bacillus subtilis), Q9F4F7. Biochemical Sfp PPTase activity, qHTS. Potency, µM, without a hit: largest response in the series, negative = inhibition, actives largely listed as inhibitors. 310,000 tested, 3.5% active. AID 1490, 2009;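 also: the enzyme is Sfp with the accession as filed and its product quenches rhodamine fluorescence; 0% = enzyme reaction without inhibitor and -100% = no enzyme wells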
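Fluorescence-quenching assay with 15 nM Sfp, 5 uM rhodamine-CoA and 12.5 uM BHQ-2-labelled ybbR peptide in pH 7.6 Hepes/MgCl2 buffer. Enzyme was pre-incubated with compound for 15 min at room temperature. Rate was taken from the 30-min fluorescence change (525/598 nm).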
Numbers without * were called inactive; u = inconclusive; x = not tested or not shown; [ ] = remark or other dose. In the library only some 12% were active in any assay of this set; here they are far more common. Calls follow the shape of the dose curve; as a rule, active = well fitted curve in the direction sought with a large enough effect; inconclusive = small, poorly fitted or top-dose-only effect, or another doubt; inactive = no such curve, though single readings can be large; an effect the other way counts as inactive or inconclusive. Potency is read from the fitted curve at half-maximal effect.

SMILES | G9a inh | JMJD2A Tudor inh | HP1b chromo inh | TDP1 block | BAZ2B block | Sfp PPTase inh
COc1ccc(NC(=O)CCS(=O)(=O)c2ccc3c(c2)oc(=O)n3C)cc1 | 8.4% | -29.9% | 14.3% | x | 50.1µM* | 9.0%
Cc1cc(NC(=O)C(C)C)cc(-c2nc3ncccc3o2)c1O | -4.0%[59 µM] | 2.2% | 20.4% | 1.9% | -19.1% | x
CC(C)(C)OC(=O)N1CCC(NC(=O)c2nc[nH]c2C(=O)N2CCc3ccccc3C2)CC1 | -1.6%[0.501 µM] | -27.3% | 28.5% | 3.3% | 56.2µM* | x
O=C(Cc1cc(=O)[nH]c(=O)[nH]1)NCc1ccc(Cl)cc1 | -4.7% | -16.3% | 32.0% | 1.3% | -0.4% | -3.0%
Cn1nnnc1SCC(=O)C(C)(C)C | -17.2% | -4.2% | 39.3% | -1.2% | -31.1% | -0.6%
N#Cc1c(C(F)(F)F)cc(-c2cccs2)nc1SCc1ccc(F)cc1 | 20.9%[59 µM] | 4.1% | 50.4% | 0.0% | 4.0% | x
COc1cc(-c2cc(C(=O)Nc3ccc(O)cc3)c3ccccc3n2)cc(OC)c1OC | 14.1µM* | -2.2%[11.4 µM] | -19.4% | 6.0% | -39.0% | 22.4µM*
CCCCn1c2c(c(=O)n(C)c1=O)C(CC(=O)OCC(=O)Nc1cccc(C(F)(F)F)c1)C(=O)N2 (configuration not stated) | 31.6µM* | -17.0% | 27.7% | 1.0% | -4.3% | 13.7%
CC(=O)/C(=N\Nc1ccc(C)cc1)N1CCOCC1 | 28.2µM* | -16.7% | 14.7% | 7.3% | -1.0% | -5.5%
CCOc1ccc(N(CC(=O)NC2CCCCC2)C(=O)CCC(=O)Nc2cc(C)ccn2)cc1 | -5.6% | -23.5% | 1.8% | 3.4% | 3.2% | 6.8%
O=[N+]([O-])c1ccc2c(c1Nc1ccccc1Cl)=NC1(CCCCC1)N=2 | -25.7%[59 µM] | u | 10.0% | 7.5% | -32.7% | -6.0%
O=c1ccn(Cc2ccccc2)c(=O)n1Cc1ccccc1 | -1.8%[59 µM] | 2.6% | 26.4% | 6.6% | 3.7% | 7.0%
OC1(c2cccs2)CN(c2ccc(Br)cc2)C2=[N+]1CCCS2 (configuration not stated) | -36.2% | -19.5% | 37.2% | -4.8% | -14.4% | -25.4%
COc1ccc(-n2nc([N+](=O)[O-])c(=NCCc3ccc(Cl)cc3)n2O)cc1 | 11.4% | -31.5% | -6.7% | 6.0% | -10.0%[57.1 µM] | 9.9%
O=C(NCCc1c[nH]c2ccccc12)c1cc([N+](=O)[O-])cc([N+](=O)[O-])c1 | 10µM* | -24.4% | 30.0% | x | -3.2% | 1.0%
O=C(c1cccc([N+](=O)[O-])c1)c1ccc2[nH]c(=O)[nH]c2c1 | 79.4µM* | -6.3% | 23.9% | 4.7% | -12.0% | -6.4%
O=S(=O)(c1ccc2ccccc2c1)N1CCN(Cc2ccccn2)CC1 | u | 3.16µM* | -9.0% | -5.1% | 79.4µM* | 70.8µM*
Cc1cccc(NC(=S)NC(=O)c2ccc(Br)o2)c1C | -9.7%[59 µM] | 2.0% | 5.2% | -2.7% | u | 6.6%
CCOC(=O)c1cc2c(=O)n3ccccc3nc2n(C(C)C)c1=NC(=O)C(C)(C)Oc1ccc(Cl)cc1 | 2.3%[59 µM] | 6.8% | 48.0% | 5.9% | 4.0% | x
CCOC(=O)C1=C(CN2CCCCC2)NC(=O)NC1c1ccc(OC)cc1 (configuration not stated) | -22.0%[59 µM] | -5.0% | 1.5% | 6.2% | -9.5% | x
CSc1nc(=O)c2c(n1C)NC(=O)CC2c1cc(F)cc(F)c1 (configuration not stated) | u | -30.5% | 47.5% | -6.8% | 0.1% | x
CC(C)S(=O)(=O)C1=NSC2=NC(=O)/C(=C\c3ccc(-c4ccccc4)o3)C(=N)N21 | u | -26.2% | 0.6% | 5.6% | u | -0.9%
COc1ccc(N=Nc2[nH]c3ccc(C)cc3c2O)cc1 | 11.2µM* | 4.2% | 23.6% | 4.7% | u | -16.3%
CN(C)c1ncc2nc(-c3ccc(F)cc3)c(=O)n(C[C@H]3CCCO3)c2n1 | 2.8%[0.501 µM] | x | x | x | x | 16.0%
Cn1cccc1C(=O)N1CCC2(CCN(C(=O)Nc3ccccc3)CC2)CC1 | 1.7%[12.7 µM] | x | x | x | x | 7.2%
SMILES | G9a inh | JMJD2A Tudor inh | HP1b chromo inh | TDP1 block | BAZ2B block | Sfp PPTase inh
CCCN1C(=O)c2cc(C(=O)Nc3ccc(OC)cc3OC)ccc2C1Nc1ccc(OC)cc1OC (configuration not stated) | 22.4µM* | 28.2µM* | -20.3% | 5.4% | u | 6.7%
NNC(=O)c1cc2c(ccc3ccccc32)o1 | 44.2%[59 µM] | -18.7% | -3.8% | 5.4% | 5.6% | 1.0%
O=C(N/N=C/c1cc(Br)ccc1O)C(c1ccncc1)N1CCOCC1 (configuration not stated) | 14.5% | 79.4µM* | 16.1% | -5.6% | 50.1µM* | 2.3%
NNC(=S)Nc1c(Br)cc(F)cc1Br | 35.5µM* | -24.2% | 37.0% | 8.9% | -6.3% | 1.4%
CC(Nc1ccc2c(c1)OCCO2)C(=O)N1CCc2ccccc21 (configuration not stated) | u | u | 4.1% | 2.6% | 44.7µM* | 1.2%
Cc1ccc(NC(=O)c2cncc(Br)c2)cc1S(=O)(=O)N(C)C | 13.1% | 12.6µM* | u | -0.6% | 3.2% | -21.8%
O=C(NCCC(=O)N1CCN(c2ccccn2)CC1)c1ccc(Br)cc1 | -2.9% | 5.1% | 6.1% | -8.1% | 6.7% | x
CC(C)c1cccc2nc3c(c(C(C)(C)C)c12)Cn1c-3cccc1=O | x | x | x | 8.1% | x | 0.7%
Cc1cc(C)c(OCCN2CCOCC2)c(Cl)c1 | 31.6µM* | 28.2µM* | u | x | u | -11.8%
O=C(CSc1ccc2nnc(-c3ccc(F)cc3)n2n1)N1CCCc2ccccc21 | 4.3% | 1.6% | -2.3% | 2.3% | 2.7% | -29.0%
COc1cccc(C2C(C(C)=O)=C(O)C(=O)N2CCc2c[nH]c3ccccc23)c1 (configuration not stated) | -3.1%[59 µM] | u | -1.4% | 5.1% | -31.3% | 4.3%
COc1cccc([C@@H]2Oc3ccc(OC)cc3/C(=N/O[C@@H](C)CN3CCCc4nc(C)c(C)cc43)[C@@H]2O)c1 | x | x | x | -0.5%[21 µM] | x | 7.2%
O=C1c2ccccc2C(=O)c2cc(N3CCCCC3)ccc21 | x | 12.6µM* | u | x | x | x
Cc1cc(C(C)(C)C)cc(S(=O)(=O)Nc2ccc(O)c(C(=O)O)c2)c1C | u | -14.1% | 26.4% | 4.7% | 0.5% | 89.1µM*
COc1ccc(-n2c(Cc3cccn3C)nnc2SCC(=O)Nc2cccc(OC)c2)cc1 | 50.1µM* | -34.3% | 10.8% | 7.9% | u | -12.0%
